Bioassay records from PubChem.
FBPA Giardia inh – qHTS Assay for Inhibitors of Fructose-1,6-bisphosphate Aldolase from Giardia Lamblia. actives 0.71% (n = 290,000). Potency, µM (doses to about 59.6 µM), most hits filed as inhibitors. A8B2U2. purified Giardia FBPA; note: nearly all actives have a fitted effect of over 55% in size
Target sequence (A8B2U2 whole entry, looked up): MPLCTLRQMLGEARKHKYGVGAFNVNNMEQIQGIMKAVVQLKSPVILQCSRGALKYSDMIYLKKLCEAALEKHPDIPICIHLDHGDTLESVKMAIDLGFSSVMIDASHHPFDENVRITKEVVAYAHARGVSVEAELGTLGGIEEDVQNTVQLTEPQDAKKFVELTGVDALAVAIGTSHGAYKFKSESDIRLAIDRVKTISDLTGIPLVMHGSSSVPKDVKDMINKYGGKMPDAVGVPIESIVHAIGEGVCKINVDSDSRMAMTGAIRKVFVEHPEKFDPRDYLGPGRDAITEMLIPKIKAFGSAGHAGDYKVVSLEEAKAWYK
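40 nM FBPA preincubated 10 min at RT with compound (up to 57.5 uM final), then substrate plus GAPDH/TPI/NAD/arsenate coupling and diaphorase/resazurin added. Fluorescence read after 20 min at RT, 525/598 nm.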
Shiga inhibitor – A qHTS for Small Molecule Inhibitors of Shiga Toxin; inhibition, % at 38.7 µM; actives 9.2% (n = 290,000); AID 2315, 2010; Vero cells, Shiga toxin protein synthesis inhibition reporter; in the data active = inhibition mostly above about 28%, no sharp cut-off; inactive = mostly below about 43%
LmPK inh – qHTS Assay for Inhibitors of Leishmania Mexicana Pyruvate Kinase (LmPK); Q27686; purified LmPK, Kinase-Glo ATP luminescence, 1 h; Potency, µM (top dose mostly 57.5 µM), usual class: inhibitors; actives 0.37% (n = 290,000); AID 1721, 2009
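Purified LmPK (0.1 nM) with 0.5 mM PEP and 0.1 mM ADP in imidazole buffer pH 7.2 with MgCl2/KCl, 1 h at room temperature. ATP formed was read by luciferase luminescence and normalized to no-enzyme and uninhibited controls.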
CHX counter – Cycloheximide Counterscreen for Small Molecule Inhibitors of Shiga Toxin | cell reporter, cycloheximide protein synthesis inhibition counterscreen | max response, % | actives 12% (n = 300,000) | AID 2314, 2010; in the data active = max response mostly above about 13%, no sharp cut-off; inactive = mostly below about 14%; note: read at 38.3 µM for the half of the compounds with a filed dose
Sm TGR block – qHTS Assay for the Inhibitors of Schistosoma Mansoni Peroxiredoxins | Schistosoma mansoni thioredoxin glutathione reductase (TGR), Q962Y6 | purified TGR, DTNB reduction, TNB absorbance 405 nm | actives 3% (n = 360,000) | Potency, µM (top dose mostly 114 µM), usual class: inhibitors | AID 485364, 2010; note: nearly all actives have a fitted effect of over 60% in size
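First, TGR (20 nM dispensed) and NADPH were mixed with compound. Second, a 15 min room-temperature incubation followed. Third, further NADPH and then DTNB were added to start the reaction. Finally, TNB absorbance was monitored kinetically.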
Tb PYK inh – qHTS of Trypanosoma Brucei Inhibitors. pyruvate kinase (Trypanosoma brucei), Q57TT1. TbPYK enzyme, Kinase-Glo Plus ATP luminescence, 45 min. Potency, µM (doses to about 76.8 µM), usual class: inhibitors. actives 0.12% (n = 410,000); note: nearly all actives have a fitted effect of over 50% in size
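Glycolytic pyruvate kinase of T. brucei was incubated with substrate, test compound and 130 uM ADP for 45 minutes at room temperature. Luminescent Kinase-Glo Plus signal was measured after 10 minutes.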
Each line names hits and unclear results; the compound was inactive in the other large screens. Many of the other results were omitted from the sample, so hits are more common in it than they were. Unless noted, calls come from the whole dose curve; as a rule, active = well fitted curve in the direction sought with a large enough effect; inconclusive = small, poorly fitted or top-dose-only effect, or another doubt; inactive = no such curve, though single readings can be large; an effect the other way counts as inactive or inconclusive.

CCOC(=O)C1CCCN(c2c(C(=O)c3ccc(C)cc3)cnc3ccc(OCC)cc23)C1 (stereo not drawn)	none (no result: FBPA Giardia inh, LmPK inh)
Cc1ccc(NC(=O)Cn2c(O)c(N=NC(=O)c3cc4ccccc4cc3O)c3ccccc32)cc1	none
COc1ccc(CCNC(=O)c2cc(-c3ccc(C)c(C)c3)nc3ccccc23)cc1OC	none (no result: FBPA Giardia inh, Shiga inhibitor, LmPK inh, CHX counter)
CN1CCN(S(=O)(=O)c2cccc(C(=O)Nc3nc(-c4ccccc4)cs3)c2)CC1	Shiga inhibitor 30, CHX counter 24
c1ccc(Cn2cc(CSc3ccccc3)nn2)cc1	Shiga inhibitor 67, CHX counter 38
CCNC(=O)C1CCCN(C(=O)c2ccc(C#N)cc2)CC1 (stereo not drawn)	none (no result: FBPA Giardia inh, Shiga inhibitor, LmPK inh, CHX counter, Sm TGR block)
CC(C)(C)CCN1CCC(CN2CCNC2=S)CC1	none (no result: FBPA Giardia inh, Shiga inhibitor, LmPK inh, CHX counter, Sm TGR block)
CN1CCN(c2ccc(NC(=O)Oc3ccccc3)cc2)CC1	none
Cc1onc(-c2c(F)cccc2Cl)c1C(=O)ONC(=O)c1ccco1	Sm TGR block 12.6µM
CC[C@H](C)[C@H](NC(=O)[C@H](Cc1cnc[nH]1)NC(=O)[C@@H](NC(=O)[C@H](CCCNC(=N)N)NC(=O)[C@H](CCCCN)NC(=O)[C@H](CCCNC(=N)N)NC(=O)[C@H](CCCCN)NC(=O)[C@@H](N)CC(N)=O)[C@@H](C)CC)C(=O)NCC(=O)N1CCC[C@H]1C(=O)NCC(=O)N[C@@H](CCCNC(=N)N)C(=O)N[C@@H](C)C(=O)N[C@@H](Cc1ccccc1)C(=O)N[C@@H](Cc1ccc(O)cc1)C(=O)N[C@H](C(=O)N[C@H](C(=O)N[C@@H](CCCCN)C(=O)N[C@@H](CC(N)=O)C(=O)N[C@H](C(=O)N[C@H](C(=O)NCC(=O)N[C@H](C(=O)N[C@H](C(=O)N[C@@H](CS)C(=O)O)[C@@H](C)CC)[C@@H](C)O)[C@@H](C)CC)[C@@H](C)CC)[C@@H](C)O)[C@@H](C)O	none (no result: LmPK inh, Sm TGR block, Tb PYK inh)
COc1ccc(-c2cc(C(=O)Oc3ccc(C)cc3)c3ccccc3n2)cc1	none (no result: FBPA Giardia inh, Shiga inhibitor, LmPK inh, CHX counter)
O=[N+]([O-])c1cccc(N/N=C/c2cc([N+](=O)[O-])ccc2O)c1	Shiga inhibitor 49, CHX counter 28
COCCn1cnnc1SCC(=O)Nc1ccc(Br)cc1F	none
Cc1ccc2nc(-c3ccc4c(c3)OCCO4)cn2c1	FBPA Giardia inh inconclusive, LmPK inh 14µM
CCSc1nnc2ccc(-c3cccs3)nn12	none
O=C(CSc1nc2ccccc2c(=O)n1Cc1ccco1)c1ccccc1	CHX counter 24
CCSc1nnc(-c2ccccc2N=Cc2c(C)[nH]n(-c3ccccc3)c2=O)c(=O)[nH]1	CHX counter 13
S=c1c2c(nc3nc[nH]n13)CCC2	FBPA Giardia inh 2.5µM, Sm TGR block 18µM
COc1cc(N)c(Cl)cc1C(=O)OCC(=O)c1cccs1	Shiga inhibitor 54
CCOC(=O)NC1(NC2CCCCC2)Oc2ccccc2O1	Sm TGR block 15.8µM
N#C/C(=C/c1cc(Br)cs1)C(=O)NCC1CCCO1 (stereo not drawn)	none (no result: FBPA Giardia inh)
Cc1cc(C)cc(NC(=O)N2CCC(CN3CCc4ccccc4C3)CC2)c1	none (no result: FBPA Giardia inh, Shiga inhibitor, LmPK inh, CHX counter)
Cn1nnc2cc(NC(=O)Nc3ccccc3F)ccc21	none (no result: FBPA Giardia inh, Shiga inhibitor, LmPK inh, CHX counter, Sm TGR block)
CCOC(=O)C1CCN(C2CCN(C(=O)c3oc4c(F)cccc4c3C)CC2)CC1	none (no result: FBPA Giardia inh)
CCOc1ccccc1CNC(=O)C(CC)n1nc(C)c2c(C)n(-c3ccccc3)nc2c1=O (stereo not drawn)	none (no result: FBPA Giardia inh, Shiga inhibitor, LmPK inh, CHX counter)
CCC(=O)Nc1cccc(-c2cn3ccccc3n2)c1	Shiga inhibitor 45, CHX counter 18
CCOC(=O)N1CCN(C2CCCN(C(=O)c3ccccc3N(C)C)C2)CC1 (stereo not drawn)	none (no result: FBPA Giardia inh)
O=C(NNC(=O)c1ccccc1OCc1ccccc1)c1ccccc1O	none (no result: FBPA Giardia inh)
COc1ccc(Oc2coc3c(CN4CCOCC4)c(O)ccc3c2=O)cc1	Sm TGR block 45µM
O=C(Oc1ccccc1)n1c(=S)oc2ccccc21	FBPA Giardia inh inconclusive
C=CCNC(=O)Nc1ccc(OCC)cc1	CHX counter 12
O=C(N=Nc1c(O)n(Cc2ccccc2)c2ccccc12)c1ccc(O)cc1	Shiga inhibitor 60, CHX counter 64
Cc1cc(C)c2c(N)c(C(=O)Nc3ccc([N+](=O)[O-])cc3)sc2n1	Shiga inhibitor 42, CHX counter 20
COCCn1c(C)cc(C(=O)Cn2nc(C(=O)O)c3ccccc3c2=O)c1C	none
Cc1cccc(NC(=O)N2CCCC2)c1	none (no result: Sm TGR block)
Cc1ccc(-c2noc(C3CCCN(C(=O)C4CCCCC4)C3)n2)o1 (stereo not drawn)	CHX counter 24, Sm TGR block 25µM
CN1C(=O)/C(=C/c2coc3ccc(O)cc3c2=O)SC1=S	none
CC(C)c1ccc(C(O)Cc2nc3ccccc3n2C)cc1 (stereo not drawn)	Shiga inhibitor 127, CHX counter 60
CN1CCN(C(=S)SCc2nc(N)nc(Nc3ccc(F)cc3)n2)CC1	CHX counter 18.6 (no result: Sm TGR block)
COc1ccc(O)c(C2NC(CC(C)C)(C(=O)O)C3C(=O)N(Cc4ccccc4)C(=O)C23)c1 (stereo not drawn)	CHX counter 8.5
COc1cccc(C2CC(c3ccc(NS(C)(=O)=O)cc3)=NN2C(=O)c2ccccc2)c1OC (stereo not drawn)	Shiga inhibitor 134, CHX counter 51
CC1CCc2c(nc3nc[nH]n3c2=O)C1 (stereo not drawn)	none
Clc1ccc(C2Nc3cccc4cccc(c34)N2)cc1	FBPA Giardia inh inconclusive, Sm TGR block 15.8µM
COc1ccc(C2CC(c3cccs3)=Nc3ccccc3S2)cc1 (stereo not drawn)	Shiga inhibitor 82.8, CHX counter 61.4
Cc1ccc(OCC(=O)N2CCN(Cc3ccc(F)cc3)CC2)cc1	none (no result: FBPA Giardia inh, Shiga inhibitor, LmPK inh, CHX counter)
O=C(c1cnn(-c2ccccc2)c1)c1cc(F)ccc1O	Shiga inhibitor 83, CHX counter 43
O=c1c2ccccc2nc(SCc2nnc(-c3ccccc3Br)o2)n1Cc1ccco1	CHX counter 17
O=C(NCC1CC1)NC(=O)c1c(F)cccc1Cl	CHX counter 15
